Exocytosis inh: lytic granule exocytosis inhibition. TALL-104 LAMP-1 surface exposure, flow cytometry; cells stimulated with thapsigargin and PMA. inhibition, % at 10 µM. 360,000 compounds, 0.66% hits. AID 651702;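 active means inhibition above about 55%, limit read from the data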
PP1 counter: counter-screen for PP5 inhibitors: inhibitors of human PP1-alpha; P62136; purified PP1alpha, OMFP fluorescence; inhibition, % at 6.7 µM; 320,000 compounds, 0.9% hits; AID 2235;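 active means inhibition above the mean inhibition of all tested compounds plus 3 SD, computed separately for each screening campaign, cut at about 15% in these data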
Target sequence (P62136 whole entry, looked up): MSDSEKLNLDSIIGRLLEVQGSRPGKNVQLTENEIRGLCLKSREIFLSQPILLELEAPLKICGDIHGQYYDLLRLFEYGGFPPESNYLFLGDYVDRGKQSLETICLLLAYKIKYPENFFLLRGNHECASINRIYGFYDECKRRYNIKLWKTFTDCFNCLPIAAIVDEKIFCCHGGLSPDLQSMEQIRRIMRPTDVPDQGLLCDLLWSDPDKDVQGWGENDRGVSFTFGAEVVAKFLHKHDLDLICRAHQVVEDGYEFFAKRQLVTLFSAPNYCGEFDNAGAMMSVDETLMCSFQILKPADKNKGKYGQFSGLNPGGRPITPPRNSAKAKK
Beta2AR agonist: human beta-2 adrenergic receptor agonism by FAP; P07550; Am2.2-beta2AR cells, FAP receptor internalization, flow cytometry; response, % (concentration not given with the values); 340,000 compounds, 0.43% hits; AID 504454;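 active means response above a set limit, near 3 SD of response in nonfluorescent compounds, cut at about 42% in these data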
GRK2 inh: blocks RNA aptamer binding to human GRK2. P25098. bead flow cytometry, FAM-aptamer displacement from GRK2. inhibition of aptamer binding, % at 10 µM. 330,000 compounds, 0.59% hits;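 active means inhibition of aptamer binding above 40%, roughly 3 SD of noise, on plates passing a quality check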;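 further: median bead fluorescence of bound FAM aptamer so fluorescent compounds give negative values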
NadD inh: blocks S. aureus nicotinate mononucleotide adenylyltransferase; inhibition, % at 20 µM; 360,000 compounds, 0.78% hits; purified NadD enzyme, colorimetric absorbance read-out; in the data active means inhibition above about 26%
NadD conf: confirmation of Staphylococcus aureus NadD inhibitors. shares compounds with NadD inh. purified S. aureus NadD, colorimetric enzyme assay. inhibition, % at 20 µM. 2,000 compounds, 13% hits. AID 624309; in the data active means inhibition mostly above about 42%, no sharp cut-off; inactive means mostly below about 42%
An asterisk follows results filed as active; nt = no result given; ! = a repeat was not active. Shown are actives, neighbours in structure and some others; about 2.9% of the full set was active somewhere.

SMILES	Exocytosis inh	PP1 counter	Beta2AR agonist	GRK2 inh	NadD inh	NadD conf
N/C(=N\OC(=O)c1ccccc1)c1ccccn1	3	-7	-5	0	6	nt
COC(=O)C1=C(O)/C(=C\c2ccc(CNC(=O)C(=O)Nc3ccc(C)cc3)o2)N=C1C	-5	0	56*	0	32*	8
COc1cccc(=O)c2c(C)n(-c3cc(C)cc(C)c3)c(C)c12	1	5	-4	0	35*	43
O=C(c1cc2sccc2n1Cc1ccccc1)N1CCN(c2nc3ccccc3s2)CC1	-6	15*	5	3	34*	21
N=c1c(S(=O)(=O)c2ccccc2)cc2c(=O)n3ccccc3nc2n1C1CCCCC1	0	nt	-5	nt	3	nt
Cc1ccc(-c2cc(-c3ccccc3Cl)c(C#N)c(N)n2)o1	3	8	-8	0	68*	57*
COC(=O)N/N=C/c1cc(N=Nc2ccccc2)ccc1O	1	-4	3	0	-8	nt
CC(C)OC(=O)NCCOC(=O)Nc1ccc(Cl)cc1	0	1	-2	2	-1	nt
O=C(NCc1ccco1)/C(=C/c1ccc(C(F)(F)F)cc1)c1nc2ccccc2[nH]1	4	2	-12	5	15	nt
C=CCOc1ccc(C2/C(=C(\O)c3ccc4c(c3)OCCO4)C(=O)C(=O)N2CCCN2CCOCC2)cc1 (centres undefined)	0	8	7	2	44*	30
CCOC(=O)Cn1c(=O)oc2cc(S(=O)(=O)NCCc3ccc(C)cc3)ccc21	-2	0	3	3	2	nt
CC(C)C[C@@H](CN)NC(=O)c1nc[nH]c1C(=O)N[C@@H](C)C(=O)CNC[C@H](CC(C)C)NC(=O)c1nc[nH]c1C(=O)N[C@@H](Cc1ccccc1)C(=O)O	-2	nt	3	nt	32*	46
Cc1ccc(F)cc1NC(=O)N1c2ccccc2NC(=O)CC1C (centres undefined)	-5	3	7	1	-4	nt
O=C(Nc1ccc(-c2csc(Nc3ccccc3)n2)cc1)c1cccc(C(F)(F)F)c1	11	-4	12	1	15	nt
Cc1cc(C)nc(NC(=NCCc2c[nH]c3ccccc23)NC(=O)Nc2cccc([N+](=O)[O-])c2)n1	-2	-5	-6	0	49*	8
O=C(Nc1nnc(SCc2ccc(F)cc2)s1)C1Cc2ccccc2CN1C(=O)c1ccco1 (centres undefined)	1	11	3	15	60*	52*
COc1cc(/C=C(\CC(=O)O)c2nc3ccccc3s2)ccc1OCC(=O)Nc1ccccc1F	-1	nt	1	nt	17	nt
Cc1ccc(S(=O)(=O)Nc2cccc(-c3ccc(N4CCCCCC4)nn3)c2)c(C)c1	-1	11	20	5	42*	15
Cc1ccc(NC(=O)C2CCCN(C(=O)Nc3ccc(F)cc3)C2)cc1 (centres undefined)	18	-4	1	0	1	nt
O=C(CSc1nc2ccccc2n1CCc1ccccc1)N1CCOCC1	0	-1	20	7	4	nt
Cc1ccc(-c2cc(C(=O)Nc3sc4c(c3C(=O)NCc3ccco3)CCC4)[nH]n2)c(O)c1	0	-5	0	4	36*	0
COc1cc(/C=C/C(=O)c2ccc(NS(=O)(=O)c3ccc(C)cc3)cc2)cc(OC)c1O	1	-4	-15	3	32*	46
O=C(/C=C/c1ccco1)NC(=S)Nc1cccc([N+](=O)[O-])c1	1	13	-6	0	39*	18
C(#CC1CCCC1)c1ccc2c(c1)COc1c3ccccc3nn1-2	-5	-4	5	3	0	nt
Clc1ccc(OCc2nc(-c3ccncc3)no2)cc1	2	-6	-2	0	2	nt
SMILES	Exocytosis inh	PP1 counter	Beta2AR agonist	GRK2 inh	NadD inh	NadD conf
Cc1ccc2cc3cc(C(=O)N(CC(=O)NC4CCCC4)c4cccc(C)c4C)sc3nc2c1	1	-2	5	0	34*	11
CCCOC(=O)c1cc(-c2ccc(C=O)o2)ccc1Cl	9	-1	-2	0	-3	nt
CN(C)S(=O)(=O)c1ccc(C(=O)Nc2cc(S(=O)(=O)Nc3ccccc3Cl)ccc2N2CCCCC2)cc1	-6	5	-1	2	29*	32
COc1ccc(CN2CCN(C3CCC3)CC2CCO)c(C)c1C (centres undefined)	11	1	-11	3	-3	nt
Cc1ccc(C(=O)N2CCN(C3c4cccc5cccc(c45)C3NS(=O)(=O)c3ccccc3)CC2)cc1 (centres undefined)	-1	5	2	1	36*	19
O=C(/C=C/c1ccco1)NC(=S)Nc1cc(-c2nc3ccccc3s2)ccc1Cl	-8	2	-3	0	52*	1
O=C(/C=C/c1ccco1)N1CCC(Cc2ccccc2)CC1	2	0	2	0	34*	21
COc1ccc(CC(N)c2csc(NC(=O)Nc3ccccc3-c3ccccc3)n2)cc1 (centres undefined)	5	nt	nt	nt	31*	7
CN(c1cccc(NC(=O)COc2ccc(Cl)cc2Cl)c1)S(C)(=O)=O	-4	-2	4	0	-13	nt
COc1ccc(Cc2nnc(NC(=O)c3ccco3)s2)cc1OC	-5	0	-3	0	1	nt
N=c1c(S(=O)(=O)c2ccc(Cl)cc2)cc2c(=O)n3ccccc3nc2n1Cc1ccco1	9	6	0	1	43*	13
O=C(Nc1ccc(Oc2ccc(NC(=O)Nc3ccc([N+](=O)[O-])cc3)cc2)cc1)Nc1ccc([N+](=O)[O-])cc1	38	-1	-14	0	32*	-4
CCN(CC)S(=O)(=O)c1cccc(NC(=O)C2SC(=Nc3ccc(C)cc3C)C(C(=O)NCC3CCCO3)=C2N)c1 (centres undefined)	-1	5	2	3	37*	28
c1ccc(-c2ccc(CN3C[C@@H]4C(c5ccccc5)C5(c6cccnc6)CC4(C5)[C@H]3c3ccccc3)cc2)cc1 (some centres undefined)	9	13	-2	0	52*	28
Cc1cccc(OCC(=O)Nc2ccc(N3CCCC3)cc2)c1C	2	11	8	0	43*	-2
O=C(CSCc1ccccc1)N/N=C/c1cc2c(cc1Br)OCO2	4	7	-7	1	-5	nt
Cc1cc(C)nc(NN=C(c2ccccc2)c2ccccc2)n1	2	-1	-9	3	-1	nt
Cc1ccc(NS(=O)(=O)c2cccc3nsnc23)cc1[N+](=O)[O-]	-2	-3	-4	0	-2	nt
